# Bioassay records (PubChem)
# TGFb inhibitor: blocks TGF-b signaling | HepG2 CAGA-GFP TGF-b/SMAD3 reporter, GFP fluorescence, 18 h; TGF-beta stimulated, 500 pg/mL final | Potency, µM (top dose mostly 46.1 µM), inactives show at the top dose activity, negative = inhibition, usual class: inhibitors | 410,000 compounds, 1.2% hits; further: potency means the concentration at half of the fitted maximal effect; on the % scale 0 is the no-effect control and ±100 the full control effect; nearly all actives have a fitted effect of over 65% in size
#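 HEPG2 CAGA-GFP, 1000 cells/well; 2 h settle, 37 C; cpd via pin tool; TGF-b 500 pg/mL final; 18 h, 37 C; GFP imaging ex488/em500-530; %Activity normalised to -TGF-b and +DMSO controls; CRC fit, curve class.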
# Six1-Eya2 inh: blocks human Six1 binding to Eya2. AlphaScreen GST-Six1/His-Eya2 binding, biochemical; hits give low values. 360,000 compounds, 0.56% hits. AID 651725. activity change, % (test concentration not listed). Q15475+O00167; in the data active means activity change below about -65%; inconclusive means mostly about -30% to -63%; further: on the % scale 0 is the no-effect control and ±100 the full control effect
# Target sequence (O00167 whole entry, looked up): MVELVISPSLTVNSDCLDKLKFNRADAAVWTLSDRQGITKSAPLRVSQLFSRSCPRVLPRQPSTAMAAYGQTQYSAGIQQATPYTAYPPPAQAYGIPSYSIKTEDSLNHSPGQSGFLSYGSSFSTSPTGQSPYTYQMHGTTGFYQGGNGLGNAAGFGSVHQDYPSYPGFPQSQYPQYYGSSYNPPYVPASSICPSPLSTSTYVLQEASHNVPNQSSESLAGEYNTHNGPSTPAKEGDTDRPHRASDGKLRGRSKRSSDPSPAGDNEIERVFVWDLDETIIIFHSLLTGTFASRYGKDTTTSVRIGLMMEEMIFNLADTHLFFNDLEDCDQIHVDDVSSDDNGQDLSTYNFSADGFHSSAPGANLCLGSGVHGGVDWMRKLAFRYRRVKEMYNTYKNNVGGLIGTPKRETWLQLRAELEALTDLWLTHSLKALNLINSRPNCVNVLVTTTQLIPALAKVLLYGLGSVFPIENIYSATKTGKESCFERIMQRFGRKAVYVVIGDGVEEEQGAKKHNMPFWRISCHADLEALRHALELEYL
# Target sequence (Q15475 whole entry, looked up): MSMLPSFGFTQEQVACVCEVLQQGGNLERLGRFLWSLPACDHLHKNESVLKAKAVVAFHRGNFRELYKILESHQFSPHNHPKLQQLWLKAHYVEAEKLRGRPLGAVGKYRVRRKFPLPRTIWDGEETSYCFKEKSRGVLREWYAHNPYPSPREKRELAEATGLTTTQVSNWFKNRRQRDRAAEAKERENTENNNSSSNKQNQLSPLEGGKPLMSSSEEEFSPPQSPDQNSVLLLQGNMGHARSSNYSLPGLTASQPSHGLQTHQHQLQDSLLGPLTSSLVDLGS
#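 GST-Six1 + His-Eya2 (5X stock: 250/500 nM); Tris pH 8.0, 300 mM NaCl, 0.05% BSA, 0.02% Tween 20; GSH donor/Ni acceptor beads; 1 h 37 °C dark; AlphaScreen readout.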
# CtBP-E1A blk: CtBP/E1A binding inhibition. 340,000 compounds, 0.49% hits. AlphaScreen GST-E1A/His-CtBP binding, 1536-well; hits give low values. activity change, % (test concentration not listed); in the data active means activity change below about -65%; inconclusive means mostly about -30% to -63%; further: on the % scale 0 is the no-effect control and ±100 the full control effect
#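 Steps: dispense buffer (Tris pH 8.0, NaCl 300 mM, TCEP 1 mM, BSA, Tween 20); add 5X protein mix (GST-E1A, His-CtBP, 125 nM each); pin 23 nL compound; 2 h at 37 °C, dark; add 5X beads (50 ug/mL); 1 h; read.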
# HepG2 tox-1: counter-screen for TGF-b inhibitors: cytotoxicity in HepG2 cells; HepG2 CAGA-GFP viability, ATP luminescence, 18 h; Potency, µM (doses to about 46.1 µM), without a hit: at the highest dose activity change, negative = cytotoxicity, most hits filed as cytotoxic; 410,000 compounds, 0.76% hits; further: potency means the concentration at half of the fitted maximal effect
#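 CellTiter-Glo luminescence gave cytotoxicity after 18 hours at 37 degrees C. The cells were HepG2 CAGA-GFP in 1% FBS DMEM, stimulated with 500 pg/mL TGF-beta after compound addition. %Activity was normalised to no-cell wells (complete cell-killing) and DMSO (no toxicity), and curves were fitted and classified.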
# ATXN viability: cell viability loss in ATXN counter-screen. 400,000 compounds, 0.49% hits. S2 cells (HEK-293 line with an ATXN2-luciferase reporter) viability, CellTiter-Fluor protease fluorescence, 24 h. Potency, µM (top dose mostly 56.7 µM), usual class: cytotoxic. AID 651635; further: potency means the concentration at half of the fitted maximal effect; nearly all actives have a fitted effect of over 40% in size
# ATXN2 expr inh: ATXN2 expression inhibition. HEK-293 ATXN2-luciferase reporter, luminescence, 24 h. Potency, µM (doses to about 57 µM), for inactives: at the highest dose activity change, negative = inhibition, hits mostly inhibitors. 360,000 compounds, 0.72% hits. AID 1745845; further: potency means the concentration at half of the fitted maximal effect; on the % scale 0 is the no-effect control and ±100 the full control effect; nearly all actives have a fitted effect of over 55% in size
#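 qHTS (up to 57 uM final) was run with 24 h compound exposure of reporter cells at 37 °C. Each well was multiplexed: SteadyGlo luminescence measured ATXN2-luciferase expression after a fluorogenic Gly-Phe-AFC viability readout (25 uM final).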
# TGFb confirm: TGF-b pathway inhibition, cherry-pick retest | HepG2 CAGA-GFP TGF-b reporter, GFP fluorescence, 18 h; cells stimulated with TGF-beta, 500 pg/mL | Potency, µM (highest dose often 46.1 µM), inactives show at the top dose activity, negative = inhibition, actives largely listed as inhibitors | 1,600 compounds, 63% hits | shares compounds with TGFb inhibitor; further: potency means the concentration at half of the fitted maximal effect; on the % scale 0 is the no-effect control and ±100 the full control effect; nearly all actives have a fitted effect of over 65% in size
# HepG2 tox-2: toxic to HepG2 cells in TGF-b counterscreen; 1,600 compounds, 27% hits; shares compounds with TGFb inhibitor; Potency, µM (titrated, usually from 46.1 µM), for the others: at the top dose activity, negative = cytotoxicity, actives largely listed as inhibitors; HepG2 CAGA-GFP viability, ATP luminescence, 18 h; cells stimulated with TGF-beta, 500 pg/mL; further: potency means the concentration at half of the fitted maximal effect; on the % scale 0 is the no-effect control and ±100 the full control effect; nearly all actives have a fitted effect of over 70% in size
# CCL64 TGFb inh: TGF-b inhibition, CCL64 orthogonal assay. shares compounds with TGFb inhibitor. Potency, µM (doses to about 46.1 µM), inactives show top-dose activity, negative = inhibition, hits mostly inhibitors. 1,600 compounds, 41% hits. CCL64 CAGA-GFP reporter, TGF-b stimulated, GFP fluorescence, 18 h; further: potency means the concentration at half of the fitted maximal effect; nearly all actives have a fitted effect of over 65% in size
# TGFb COP inh: blocks TGF-b signaling in HepG2 COP reporter | shares compounds with TGFb inhibitor | HepG2 COP-GFP TGF-b reporter, GFP fluorescence, 18 h; cells stimulated by added recombinant TGF-beta | Potency, µM (doses to about 46.1 µM), inactives show top-dose activity, negative = inhibition, most hits filed as inhibitors | 1,600 compounds, 3% hits | AID 720537; further: potency means the concentration at half of the fitted maximal effect; nearly all actives have a fitted effect of over 70% in size
# Starred values were filed as active, the others as inactive; i = inactive; ? = inconclusive; . = no result given. Shown are actives, neighbours in structure and some others; about 2.8% of the full set was active somewhere. Unless noted, the call rests on the fitted dose curve; in most records, active means well fitted curve in the direction sought with a large enough effect; inconclusive means small, poorly fitted or top-dose-only effect, or another doubt; inactive means no such curve, though single readings can be large; an effect the other way counts as inactive or inconclusive.
SMILES,TGFb inhibitor,Six1-Eya2 inh,CtBP-E1A blk,HepG2 tox-1,ATXN viability,ATXN2 expr inh,TGFb confirm,HepG2 tox-2,CCL64 TGFb inh,TGFb COP inh
O=C(Nc1cccc(NC(=O)c2cccs2)c1)c1ccc([N+](=O)[O-])o1,5.62µM*,-7.5,-8.4,22.4µM*,?,?,5.17µM*,20.6µM*,11.6µM*,?
Cc1cscc1-c1ccc(C(=O)Nc2c(C)cccc2C)o1,14.1µM*,-15.2,-22.4,-24.8%,?,-27.7%,11.6µM*,-13.2%,-29.2%,17.0%
COc1ccc2c(Oc3ccc(NC(=O)c4c(C)n(CC(C)(C)O)n(-c5ccccc5)c4=O)nc3)ccnc2c1,.,.,.,.,.,-7.8%,.,.,.,.
Oc1c(C(Nc2cccnc2)c2ccc(C(F)(F)F)cc2)ccc2cccnc12 (stereo not drawn),?,.,.,-48.4%,.,.,.,.,.,.
Cc1cc(C)cc(NC(=O)C(=O)NCC(c2cccnc2)N2CCc3ccccc32)c1 (stereo not drawn),?,.,.,-20.7%,.,.,.,.,.,.
C[C@H](CO)N1C[C@H](C)[C@H](CN(C)S(=O)(=O)c2cccs2)Oc2ccc(NC(=O)Nc3ccc4c(c3)OCO4)cc2CC1=O,?,-25.8,-16.1,1.6%,?,-23.9%,?,-23.9%,-16.2%,8.6%
COc1ccc(C2CC(c3c(-c4ccccc4)c4cc(Cl)ccc4[nH]c3=O)=NN2S(C)(=O)=O)cc1OC (stereo not drawn),8.91µM*,18.2,0.0,-79.2%,i,-18.8%,?,-1.3%,?,19.2%
CC(=O)c1c2c3c(cccc3n(C)c1=O)C(=O)c1ccccc1-2,12.6%,-22.2,.,5.9%,i,.,.,.,.,.
O=Nc1c(O)ccc2cc(S(=O)(=O)O)ccc12,-5.2%,-2.7,-3.4,-24.0%,i,-3.3%,.,.,.,.
CCOc1cc(/C=C2\SC(=S)N(N3CCOCC3)C2=O)ccc1O,-6.6%,-4.1,.,-11.3%,i,.,.,.,.,.
Cc1ccc(OCC(=O)N/N=C\c2ccc(C)o2)c([N+](=O)[O-])c1,26.9%,-2.8,6.0,3.7%,i,7.1%,.,.,.,.
C=C[C@]1(C)C[C@@H](OC(=O)CO)[C@]2(C)[C@H](C)CC[C@]3(CCC(=O)[C@H]32)[C@@H](C)[C@@H]1O,.,.,.,.,i,.,.,.,.,.
O=C(Nc1ccccc1Cc1ccccc1)c1ccccc1NS(=O)(=O)c1ccc(Cl)s1,4.47µM*,6.1,0.0,-25.3%,i,?,5.8µM*,10.3µM*,9.2µM*,80.4%
CC(NC1=CC(=O)c2cccnc2C1=O)C(O)c1ccccc1 (stereo not drawn),5.01µM*,-10.1,?,5.01µM*,?,?,5.8µM*,5.17µM*,?,13µM*
COc1cc(NC(=O)CN2C(=O)CN(C)C2=O)c(C)cc1[N+](=O)[O-],0.0%,-0.1,-1.8,6.3%,i,2.0%,.,.,.,.
Cc1cc(C)c2c(c1)cc(C)c1nnc(SCC(=O)Nc3ccc(S(=O)(=O)N4CCCCC4)cc3)n12,?,-9.8,-2.5,12.8%,i,11.9%,18.4µM*,-11.7%,-21.5%,-0.2%
CCN(c1cccc(C)c1)S(=O)(=O)c1c(C)nc2sc(C)cn2c1=O,7.0%,.,.,-9.9%,.,.,.,.,.,.
CCOc1ccccc1CNC(=O)CCCN1C(=O)c2cccnc2Oc2ccc(Cl)cc21,-29.8%,.,.,-19.6%,.,.,.,.,.,.
COc1ccc(Cl)cc1NC(=O)Cn1c(=O)n(Cc2ccco2)c(=O)c2ccc(C(=O)NC3CCCC3)cc21,-3.0%,.,.,-2.0%,i,7.1%,.,.,.,.
O=C(Nc1ccc(S(=O)(=O)N2CCOCC2)cc1)c1ccco1,-6.4%,-0.9,0.1,-1.0%,i,0.5%,.,.,.,.
NC(=O)c1ccsc1NC(=O)c1ccc(S(=O)(=O)N2CCCc3ccccc32)cc1,11.2µM*,-5.0,-3.1,-16.0%,?,?,5.17µM*,?,16.4µM*,-1.1%
COc1ccccc1-c1oc2ccccc2c1C#CC1(O)CCCCC1,?,2.0,2.4,-40.6%,i,-13.3%,.,.,.,.
CC(=O)c1cccc(-c2ccnc3c2CC(C(=O)Nc2ccc(Cl)cc2)O3)c1 (stereo not drawn),-23.4%,-11.5,-4.7,-13.0%,?,?,.,.,.,.
Cc1noc(C)c1S(=O)(=O)Nc1ccc2c(c1)C(=O)N([C@@H](C)CO)C[C@H](C)[C@@H](CN(C)Cc1ccc(C(F)(F)F)cc1)OCCCC[C@H](C)O2,10µM*,4.6,-14.7,-47.2%,.,?,?,?,32.6µM*,67.8%
O=C(Nc1ccc(N2CCN(c3ncccc3C(F)(F)F)CC2)nc1)c1cccs1,3.98µM*,-26.2,-10.2,-56.3%,?,33.6µM*,?,?,?,79.4%
CC(C)(O)C#Cc1ccc([C@@H]2C[C@H]3CN(c4ccccc4)C(=O)[C@]34CCCN24)s1,2.24µM*,-0.3,1.2,-10.3%,?,?,0.731µM*,?,5.17µM*,16.2%
CC[C@]12c3[nH]c4ccc(Cl)cc4c3CCN1C(=O)[C@@H](CC(=O)NCC13CC4CC(CC(C4)C1)C3)C[C@@H]2C(=O)N1CCN(C(=O)c2ccco2)CC1,12.6µM*,-13.2,-29.6,-2.1%,?,25.1µM*,11.6µM*,?,?,67.1%
COCCn1c(C)cc(O)c(C(c2ccccc2)N2CCN(c3ccccc3)CC2)c1=O (stereo not drawn),36.7%,.,.,-3.4%,.,.,.,.,.,.
Cc1ccc(S(=O)(=O)Nc2ccc(O)c(Sc3ncn[nH]3)c2)cc1,-1.0%,-1.0,-0.2,5.4%,i,31.9%,.,.,.,.
Cc1ccc(-n2c(SCC(N)=O)nc3c(c2=O)C2(CCCC2)Cc2ccccc2-3)cc1,8.91µM*,-13.3,-4.2,11.0%,i,-23.9%,13µM*,14.6µM*,?,19.0%
